Experimental data published in PubChem BioAssay (NCATS).
Results filed as inconclusive are left out. Entries that show only a call come without a potency. Activity calls are given as the source filed them. Unless noted, calls follow the shape of the dose curve; as a rule, active = well fitted curve in the direction sought with a large enough effect; inconclusive = small, poorly fitted or top-dose-only effect, or another doubt; inactive = no such curve, though single readings can be large; an effect the other way counts as inactive or inconclusive.

Experiments:
[1] = molecular target: ATP-dependent 6-phosphofructokinase (Trypanosoma brucei brucei) (UniProt O15648); assay: qHTS Assay to Find Inhibitors of T. brucei phosphofructokinase: hit validation (AID 492961);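 also: luminescence reports ADP formed as PFK phosphorylates fructose-6-phosphate with ATP; series mostly up to about 51 µM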
ATP-dependent 6-phosphofructokinase (Trypanosoma brucei brucei), sequence (O15648 whole entry, looked up): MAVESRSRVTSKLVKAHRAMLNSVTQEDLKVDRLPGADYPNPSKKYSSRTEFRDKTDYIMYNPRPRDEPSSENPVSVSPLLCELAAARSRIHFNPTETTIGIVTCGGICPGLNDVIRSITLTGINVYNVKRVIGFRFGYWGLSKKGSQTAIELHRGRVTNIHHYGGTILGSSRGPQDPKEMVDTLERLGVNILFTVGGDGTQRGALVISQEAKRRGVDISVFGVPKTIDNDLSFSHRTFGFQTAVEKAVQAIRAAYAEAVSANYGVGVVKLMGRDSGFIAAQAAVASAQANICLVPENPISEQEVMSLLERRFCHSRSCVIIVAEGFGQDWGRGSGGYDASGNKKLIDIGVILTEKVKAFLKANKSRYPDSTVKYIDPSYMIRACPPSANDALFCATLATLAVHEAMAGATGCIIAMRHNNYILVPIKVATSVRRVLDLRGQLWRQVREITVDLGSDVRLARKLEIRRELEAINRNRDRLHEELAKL
Outline: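 Inhibition of parasite PFK is measured as reduced ADP formation, quantified via luciferase after ATP depletion. Assay used 0.1 mM ATP, 0.5 mM F6P, 1.25 nM enzyme, 45 min incubation.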

[2] = Validation screen for small molecules that induce genotoxicity in human embryonic kidney (HEK293T) cells expressing luciferase-tagged ELG1 (AID 493106)
Outline: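 HEK293T cells expressing luciferase-tagged ELG1 were exposed to compound or DMSO vehicle for 16 hr at 37 °C, 5% CO2. Genotoxic stress raises ELG1 levels, so increased luciferase signal after ONE-Glo addition and 30 min at room temperature marks hits.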

[3] = molecular target: ATPase family AAA domain-containing protein 5 (Homo sapiens) (UniProt Q96QE3); assay: Validation screen for small molecules that inhibit ELG1-dependent DNA repair in human embryonic kidney (HEK293T) cells expressing luciferase-tagged ELG1 (AID 493107); also: nearly all actives have a fitted effect of over 70% in size; also: potency is read from the fitted curve at half-maximal effect
ATPase family AAA domain-containing protein 5 (Homo sapiens), sequence (Q96QE3 whole entry, looked up, the tested form may be a part): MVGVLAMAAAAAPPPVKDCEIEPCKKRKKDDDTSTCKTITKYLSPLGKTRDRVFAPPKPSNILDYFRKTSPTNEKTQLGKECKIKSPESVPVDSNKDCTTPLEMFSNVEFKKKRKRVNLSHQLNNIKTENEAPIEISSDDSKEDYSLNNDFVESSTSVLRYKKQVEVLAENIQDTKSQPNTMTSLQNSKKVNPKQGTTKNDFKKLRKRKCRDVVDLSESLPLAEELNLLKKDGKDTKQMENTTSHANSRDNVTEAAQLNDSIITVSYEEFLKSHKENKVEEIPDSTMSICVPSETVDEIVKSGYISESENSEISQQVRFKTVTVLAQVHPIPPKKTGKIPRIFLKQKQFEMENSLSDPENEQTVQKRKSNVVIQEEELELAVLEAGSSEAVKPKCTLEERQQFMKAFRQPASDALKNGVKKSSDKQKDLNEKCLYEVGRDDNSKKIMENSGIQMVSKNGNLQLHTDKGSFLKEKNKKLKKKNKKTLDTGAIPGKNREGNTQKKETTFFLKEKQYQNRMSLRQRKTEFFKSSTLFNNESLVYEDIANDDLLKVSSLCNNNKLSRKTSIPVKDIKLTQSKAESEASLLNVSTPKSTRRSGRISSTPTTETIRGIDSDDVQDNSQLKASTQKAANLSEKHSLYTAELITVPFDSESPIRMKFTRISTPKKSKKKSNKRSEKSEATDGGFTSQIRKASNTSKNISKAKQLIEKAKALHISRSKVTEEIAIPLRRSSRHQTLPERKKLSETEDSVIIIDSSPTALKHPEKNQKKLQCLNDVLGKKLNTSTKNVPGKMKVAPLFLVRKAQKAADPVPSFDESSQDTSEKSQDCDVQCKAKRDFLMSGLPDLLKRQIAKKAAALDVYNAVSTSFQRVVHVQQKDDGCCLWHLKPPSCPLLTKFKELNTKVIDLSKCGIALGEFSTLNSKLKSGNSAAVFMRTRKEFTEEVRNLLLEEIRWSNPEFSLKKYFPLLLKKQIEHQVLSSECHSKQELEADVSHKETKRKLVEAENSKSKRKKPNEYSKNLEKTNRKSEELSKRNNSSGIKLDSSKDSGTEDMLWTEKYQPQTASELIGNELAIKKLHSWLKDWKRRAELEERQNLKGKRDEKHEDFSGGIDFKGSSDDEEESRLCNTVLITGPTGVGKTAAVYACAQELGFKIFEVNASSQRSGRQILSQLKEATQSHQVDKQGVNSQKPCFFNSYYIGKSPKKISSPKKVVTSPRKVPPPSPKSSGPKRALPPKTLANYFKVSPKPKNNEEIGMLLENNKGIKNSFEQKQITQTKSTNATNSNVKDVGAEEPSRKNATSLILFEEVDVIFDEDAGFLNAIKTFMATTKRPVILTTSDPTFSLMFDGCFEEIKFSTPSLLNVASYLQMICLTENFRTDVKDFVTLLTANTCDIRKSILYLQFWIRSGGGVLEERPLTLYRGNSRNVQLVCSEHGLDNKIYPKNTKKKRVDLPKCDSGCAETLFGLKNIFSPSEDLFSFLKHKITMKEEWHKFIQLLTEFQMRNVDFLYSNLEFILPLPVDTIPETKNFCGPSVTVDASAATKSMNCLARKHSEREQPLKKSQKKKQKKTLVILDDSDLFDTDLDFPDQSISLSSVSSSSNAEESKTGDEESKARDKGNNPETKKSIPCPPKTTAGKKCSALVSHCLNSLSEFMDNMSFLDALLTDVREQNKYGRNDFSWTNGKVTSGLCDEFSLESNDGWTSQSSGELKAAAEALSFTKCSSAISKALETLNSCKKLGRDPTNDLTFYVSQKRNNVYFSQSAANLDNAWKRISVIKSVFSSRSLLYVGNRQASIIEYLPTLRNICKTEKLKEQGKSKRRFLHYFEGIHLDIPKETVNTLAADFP
Outline: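 HEK293T cells expressing luciferase-tagged ELG1 were co-treated with 5-fluorouridine and compound or DMSO for 16 hr at 37 °C, 5% CO2. Luciferase activity was then read with ONE-Glo after 30 min at room temperature; suppressed signal indicates blocked ELG1 function.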

[4] = molecular target: Thyrotropin-releasing hormone receptor (Homo sapiens) (UniProt P34981); assay: qHTS for Small Molecule Agonists and Allosteric Enhancers of Human TRH Receptor: Validation Screen for Agonists (AID 493127;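 active = calcium activation more than 3 SD above the typical response in the agonist read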;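 also: intracellular calcium rise by fluo-8 fluorescence before TRH EC20 addition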); settings: TRH receptor agonist cell assay; at 2 µM; stronger effect = higher value
Thyrotropin-releasing hormone receptor (Homo sapiens), sequence (P34981 whole entry, looked up): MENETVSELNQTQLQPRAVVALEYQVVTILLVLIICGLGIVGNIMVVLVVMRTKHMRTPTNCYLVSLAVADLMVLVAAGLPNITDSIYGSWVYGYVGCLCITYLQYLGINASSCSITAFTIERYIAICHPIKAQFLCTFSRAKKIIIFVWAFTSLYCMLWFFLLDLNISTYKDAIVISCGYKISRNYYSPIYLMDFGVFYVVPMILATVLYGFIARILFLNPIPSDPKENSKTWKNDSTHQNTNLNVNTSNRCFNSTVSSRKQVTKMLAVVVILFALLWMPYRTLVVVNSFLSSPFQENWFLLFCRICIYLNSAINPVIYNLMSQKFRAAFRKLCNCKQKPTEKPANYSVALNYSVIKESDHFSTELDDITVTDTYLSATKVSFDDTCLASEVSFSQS
Outline: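 TRHR-expressing cells were plated overnight in serum-containing medium, then loaded with fluo-8 calcium dye at room temperature for 30 min–1.5 h. After a 10 s baseline, compound was pin-transferred and calcium fluorescence (ex 480/em 530) read kinetically for agonist response.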

[5] = Nrf2 qHTS screen for inhibitors: Validation (AID 493153; active = well fitted inhibition curve with a large enough effect in the main read-out, with a control signal flat, not every such curve was filed as active); settings: Potency: luciferase luminescence; viability change: measured here: cytotoxicity max response
Outline: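 A549 cells carrying an ARE-driven firefly luciferase reporter, in 5% FBS OPTI-MEM, were treated with compounds in concentration-response for 18-24 h at 37°C. Viability was read by CellTiter-Fluor fluorescence, then Nrf2 activity by luciferase luminescence.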

[6] = qHTS for Inhibitors of Cell Surface uPA Generation: Validation Assay (AID 493164);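 also: RAW 264.7 macrophage cells exposed to compound for 18 h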
Outline: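 RAW 264.7, 4000 cells/well, o/n plating; cpd 7-pt 1:5 dilution 2.45 nM–38.3 uM final; 18 h, 37 C/5% CO2; ATP-Lite, 5 s luminescence exposure.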

[7] = molecular target: Galactokinase (Homo sapiens) (UniProt P51570); assay: qHTS Validation Assay for Inhibitors of Human Galactokinase (GALK) (AID 493189)
Galactokinase (Homo sapiens), sequence (P51570 whole entry, looked up): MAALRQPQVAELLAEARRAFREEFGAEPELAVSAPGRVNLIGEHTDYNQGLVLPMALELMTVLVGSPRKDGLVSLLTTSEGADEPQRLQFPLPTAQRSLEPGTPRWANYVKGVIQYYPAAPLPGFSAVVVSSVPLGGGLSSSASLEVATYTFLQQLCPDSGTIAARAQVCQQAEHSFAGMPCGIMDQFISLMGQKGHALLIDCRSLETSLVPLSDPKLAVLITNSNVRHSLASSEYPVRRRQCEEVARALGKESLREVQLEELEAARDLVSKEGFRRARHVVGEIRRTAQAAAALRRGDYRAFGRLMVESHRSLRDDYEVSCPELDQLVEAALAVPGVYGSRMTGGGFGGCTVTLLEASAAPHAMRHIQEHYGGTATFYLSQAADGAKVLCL
Outline: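 GALK (5 nM) with 35 uM ATP and 100 uM galactose in HEPES pH8.0, MgCl2, NaCl, DTT, BSA; 1 h at room temperature. Residual ATP read by Kinase-Glo Plus luminescence after 10 min.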

[8] = Validation screen for small molecules that induce DNA re-replication in SW480 colon adenocarcinoma cells (AID 504364)
Outline: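 SW480 cells seeded at 250 per well were exposed to compound or DMSO for 48 hr at 37 C, 5% CO2, then stained with Hoechst for 40 min. DNA content per nucleus was imaged (405 nm ex, 500-530 nm em).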

[9] = molecular target: Phosphoglycerate kinase, glycosomal (Trypanosoma brucei brucei) (UniProt P07378); assay: qHTS Validation Assay to Find Inhibitors of Phosphoglycerate Kinase (AID 504547)
Outline: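 PGK activity was coupled to GAPDH (100nM final), which generates the unstable substrate 1,3-bisphosphoglycerate in-well. Reactions ran 60 minutes at room temperature in 100mM TEA pH 7.6, 5mM MgCl2, 0.01% Tween-20, then Kinase-Glo Plus luminescence was read.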

[10] = molecular target: phosphoglycerate mutase (Leishmania major) (UniProt Q4Q090); assay: qHTS Validation Assay to Find Inhibitors of Phosphoglycerate Mutase (AID 504548);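 also: end-point luminescence from Kinase-GloPlus after the PGAM reaction; series mostly up to about 58 µM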
phosphoglycerate mutase (Leishmania major), sequence (Q4Q090 1-553): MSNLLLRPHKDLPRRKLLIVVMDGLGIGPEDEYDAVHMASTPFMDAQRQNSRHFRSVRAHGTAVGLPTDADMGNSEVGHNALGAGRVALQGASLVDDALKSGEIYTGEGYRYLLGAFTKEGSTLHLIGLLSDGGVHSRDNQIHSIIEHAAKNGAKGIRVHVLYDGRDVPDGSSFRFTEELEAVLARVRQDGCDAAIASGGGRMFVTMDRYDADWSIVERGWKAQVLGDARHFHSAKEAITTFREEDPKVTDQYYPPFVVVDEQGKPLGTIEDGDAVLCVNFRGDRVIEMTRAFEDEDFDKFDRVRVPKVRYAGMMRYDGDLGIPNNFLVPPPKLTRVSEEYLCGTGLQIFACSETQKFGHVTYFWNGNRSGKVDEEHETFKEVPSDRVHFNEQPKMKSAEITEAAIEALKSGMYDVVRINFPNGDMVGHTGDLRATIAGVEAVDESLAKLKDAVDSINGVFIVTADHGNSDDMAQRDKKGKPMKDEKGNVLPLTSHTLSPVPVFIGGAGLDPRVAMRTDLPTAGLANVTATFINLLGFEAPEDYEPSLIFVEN
Outline: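 Inhibition of L. major PGAM was assessed by Kinase-GloPlus luminescence following a 45-minute room-temperature reaction with enzyme at 1.25nM final.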

[11] = molecular target: Ubiquitin carboxyl-terminal hydrolase 1 (Homo sapiens) (UniProt O94782); assay: Inhibitors of USP1/UAF1: Pilot qHTS (AID 504865);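 also: rhodamine fluorescence freed from ubiquitin-rhodamine substrate followed over time; top concentration of the series differs between compounds; nearly all actives have a fitted effect of over 35% in size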
Ubiquitin carboxyl-terminal hydrolase 1 (Homo sapiens), sequence (O94782 whole entry, looked up): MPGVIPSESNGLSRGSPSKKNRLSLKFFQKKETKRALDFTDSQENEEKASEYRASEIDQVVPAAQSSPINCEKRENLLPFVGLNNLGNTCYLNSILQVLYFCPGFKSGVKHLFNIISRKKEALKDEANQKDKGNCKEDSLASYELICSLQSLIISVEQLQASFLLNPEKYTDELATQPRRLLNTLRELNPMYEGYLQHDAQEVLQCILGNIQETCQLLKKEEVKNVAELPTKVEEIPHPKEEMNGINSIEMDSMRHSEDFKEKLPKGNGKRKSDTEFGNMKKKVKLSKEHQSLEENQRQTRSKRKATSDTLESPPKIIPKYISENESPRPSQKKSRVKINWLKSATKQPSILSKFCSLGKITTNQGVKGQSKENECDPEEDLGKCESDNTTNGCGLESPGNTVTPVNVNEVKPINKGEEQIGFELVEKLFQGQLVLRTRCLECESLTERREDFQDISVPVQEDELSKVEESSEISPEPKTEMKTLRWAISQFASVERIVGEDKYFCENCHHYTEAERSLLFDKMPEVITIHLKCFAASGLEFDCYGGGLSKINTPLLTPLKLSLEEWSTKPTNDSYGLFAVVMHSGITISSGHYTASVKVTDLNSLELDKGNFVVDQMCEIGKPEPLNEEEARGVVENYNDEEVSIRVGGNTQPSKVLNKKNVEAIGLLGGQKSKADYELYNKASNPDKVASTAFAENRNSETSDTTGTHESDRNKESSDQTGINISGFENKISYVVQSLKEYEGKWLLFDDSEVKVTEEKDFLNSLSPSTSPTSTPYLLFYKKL
Outline: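 USP1/UAF1 complex (1nM) preincubated with compound 15 min at room temperature, then Ub-Rho substrate (150nM final) added. Fluorescence read kinetically at 480/540 nm, 6 reads every 60 seconds. Buffer: 50mM HEPES pH 7.8, 0.5mM EDTA, 0.1 mg/ml BSA, 1mM TCEP, 0.01% Tween-20.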

[12] = qHTS for Inhibitors of ATXN expression: Validation of Cytotoxic Assay (AID 588349)
Outline: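 HEK293 cells were dosed with titrated compounds for 72 hr at 37 degrees C. Viability was read by CellTiter Glo luminescence, with intracellular ATP as the marker of cell survival.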

[13] = qHTS for Inhibitors of ATXN expression: Validation (AID 588378); also: series mostly up to about 57 µM; nearly all actives have a fitted effect of over 75% in size
Outline: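 Luminescence from an ATXN2-FFLuc reporter in HEK293 cells served as read-out after 24 h compound treatment at 37 degrees C; CellTiter-Fluor fluorescence was recorded first to assess viability.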

[14] = molecular target: Peptidyl-prolyl cis-trans isomerase NIMA-interacting 1 (Homo sapiens) (UniProt Q13526); assay: qHTS Validation Assay to Find Inhibitors of Pin1 (AID 504536; active = well fitted inhibition curve with a large enough effect in the polarisation, with a control signal flat, not every such curve was filed as active; the % refers to the polarisation)
Peptidyl-prolyl cis-trans isomerase NIMA-interacting 1 (Homo sapiens), sequence (Q13526 whole entry, looked up): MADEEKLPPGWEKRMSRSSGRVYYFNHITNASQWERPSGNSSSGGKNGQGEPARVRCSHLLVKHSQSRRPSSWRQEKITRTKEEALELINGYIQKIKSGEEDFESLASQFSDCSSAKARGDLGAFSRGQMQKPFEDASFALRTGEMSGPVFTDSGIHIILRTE
Outline: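 Fluorescence polarization competition: compounds (titration) displace HiFluor-488-labeled Pin1-1b peptide from Pin1 (0.3 uM final) in pH 7.5 HEPES buffer with DTT, 10 min at room temperature; %Activity normalized to no-enzyme wells, curves fitted.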

[15] = molecular target: DNA dC->dU-editing enzyme APOBEC-3G (Homo sapiens) (UniProt Q9HC16); assay: qHTS for inhibitors of Vif-A3G interactions: Validation (AID 588379)
DNA dC->dU-editing enzyme APOBEC-3G (Homo sapiens), sequence (Q9HC16 whole entry, looked up): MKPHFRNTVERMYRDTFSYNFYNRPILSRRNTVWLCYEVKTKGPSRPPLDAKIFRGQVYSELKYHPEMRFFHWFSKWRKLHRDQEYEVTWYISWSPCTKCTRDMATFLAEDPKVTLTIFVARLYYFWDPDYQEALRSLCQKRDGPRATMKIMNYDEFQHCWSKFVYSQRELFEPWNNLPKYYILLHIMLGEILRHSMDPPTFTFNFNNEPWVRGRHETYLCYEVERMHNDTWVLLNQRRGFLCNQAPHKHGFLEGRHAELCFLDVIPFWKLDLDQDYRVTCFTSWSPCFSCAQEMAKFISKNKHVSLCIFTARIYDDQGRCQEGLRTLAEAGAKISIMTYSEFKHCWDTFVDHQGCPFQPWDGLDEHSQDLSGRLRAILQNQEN
Outline: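 HeLa cells stably expressing Vif and A3G-eYFP, 700 cells/well, incubated overnight at 37 deg C, then exposed to compound overnight at 37 deg C. Inhibition of Vif-mediated degradation read as increased yellow fluorescence (Ex 488/Em 500-530) by laser-scanning cytometry.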

Row | Compound | outcome [1] | Potency [2] | Potency [3] | activation [4] | Potency [5] | viability change [5] [%] | outcome [6] | outcome [7] | outcome [8] | outcome [9] | outcome [10] | Potency [11] | Potency [12] | Potency [13] | outcome [14] | outcome [15]
1 | CN(C)CCOC(=O)COc1ccc(Cl)cc1 | inactive | inactive | inactive | 0.188% (inactive) | inactive | 9.38 | inactive | inactive | inactive | inactive | inactive | inactive | inactive | inactive |  | 
2 | C[N+](C)(C)CCOC(N)=O | inactive | inactive | inactive | 30.9% (active) | inactive | 14 | inactive | inactive | inactive | inactive | inactive | inactive | inactive | inactive |  | 
3 | NCCCNCCSP(=O)(O)O | inactive | inactive | inactive | 0.812% (inactive) | inactive | 4.69 | inactive |  | inactive | inactive | inactive | inactive | inactive | inactive | inactive | 
4 | COc1cc2c(cc1OC)-c1cc(=Nc3c(C)cc(C)cc3C)n(C)c(=O)n1CC2 | inactive | inactive | 13 µM (active) | -6.75% (inactive) | inactive | -6.02 | inactive | inactive | inactive | inactive | inactive |  | inactive | inactive |  | 
5 | CCO/C([O-])=N/c1c[n+](N2CCOCC2)no1 | inactive | inactive | inactive | -0.0625% (inactive) | inactive | 7.49 | inactive | inactive | inactive | inactive | inactive | inactive | inactive | inactive |  | 
6 | CCNC(=O)N1CCN(CCCC(c2ccc(F)cc2)c2ccc(F)cc2)CC1 | inactive | inactive | inactive | 6.5% (inactive) | inactive | -3.28 | inactive | inactive | inactive | inactive | inactive | inactive |  |  | inactive | 
7 | NC/C=C/C(=O)O | inactive | inactive | inactive | 0.688% (inactive) | inactive | -0.253 | inactive | inactive | inactive | inactive | inactive | inactive | inactive | inactive |  | 
8 | NC(=O)c1ncn([C@@H]2O[C@H](CO)[C@@H](O)[C@H]2O)c1O | inactive | inactive | inactive | 1.12% (inactive) | inactive | 2.79 | inactive |  | inactive | inactive | inactive | inactive | inactive | inactive |  | 
9 | C[C@H](CS)C(=O)N1CCC[C@H]1C(=O)O | inactive | inactive | inactive | -0.375% (inactive) | inactive | 0.828 | inactive |  | inactive | inactive | inactive |  | inactive | inactive | inactive | 
10 | Cc1nnc(SCC2=C(C(=O)O)N3C(=O)[C@@H](NC(=O)Cn4cnnn4)[C@H]3SC2)s1 | inactive | inactive | inactive | 1.12% (inactive) |  |  | inactive | inactive | inactive | inactive | inactive | inactive | inactive | inactive | inactive | 
11 | CCCCNc1ccc(C(=O)OCCN(C)C)cc1 | inactive | inactive | inactive | 1.31% (inactive) | inactive | 2.59 | inactive |  | inactive | inactive | inactive | inactive | inactive | inactive | inactive | 
12 | Cc1ccc(=O)n(-c2ccccc2)c1 | inactive | inactive | inactive | 0.875% (inactive) | inactive | -2.33 | inactive | inactive | inactive | inactive | inactive | inactive | inactive | inactive | inactive | inactive
13 | COC(=O)[C@@H](N)Cc1ccc(O)c(O)c1 | inactive | inactive | inactive | 1% (inactive) | inactive | -11.8 | inactive | inactive | inactive | inactive | inactive | inactive |  | inactive |  | 
14 | O=C(O)CP(=O)(O)O | inactive | inactive | inactive |  | inactive | 10.3 | inactive | inactive | inactive | inactive | inactive | inactive | inactive | inactive | inactive | 
15 | O=C(O)CN(CCOCCOCCN(CC(=O)O)CC(=O)O)CC(=O)O | inactive | inactive | inactive |  | inactive | 3.82 | inactive | inactive | inactive | inactive | inactive | inactive | inactive | inactive | inactive | 
16 | CCN(CC)CCNC(=O)c1ccc(NC(C)=O)cc1 | inactive | inactive | inactive | 0.312% (inactive) | inactive | 16.6 | inactive | inactive | inactive | inactive | inactive | inactive | inactive | inactive | inactive | 
17 | CC(N=C(NC#N)Nc1ccncc1)C(C)(C)C (stereo not drawn) | inactive | inactive | inactive | 0.125% (inactive) | inactive | -0.502 | inactive |  | inactive |  |  | inactive | inactive | inactive |  | 
18 | Cc1ccc(Cl)c(Nc2ccccc2C(=O)O)c1Cl | inactive | inactive | inactive | 0% (inactive) |  |  | inactive |  | inactive | inactive | inactive | inactive | inactive | inactive |  | 
